# From PubChem
# TWEAK Fn14 block – inhibitors of TWEAK-Fn14 signaling, primary screen, luciferase reporter cells, uHTS. 2% of 360,000 active. TWEAK-stimulated Fn14 reporter cells, luciferase luminescence, 8 h. inhibition, % at 10 µM. AID 1159606, 2016; in the data active means inhibition above about 50%
# LGR2 inh – inhibitors of bursicon-induced LGR2 CRE-luciferase signal, primary screen, cell-based, HEK293, CRE-luciferase reporter, bursicon stimulation; Drosophila bursicon receptor LGR2 (rickets); bursicon-stimulated, 4 h; inhibition, % at 9.99 µM; 0.35% of 380,000 active; AID 720647, 2013;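 active means drop in luminescence signal, shown as inhibition above about 50% in the replicate tests, limit read from the data, passing the limit was not always enough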;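 further: agonist challenge used bursicon conditioned medium at about half maximal strength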
# TROY NFkB inh – inhibitors of TROY-driven NF-kB signaling, primary screen, Q293 LMP1-TROYcd cells, NF-kB luciferase, uHTS; inhibition, % at 10 µM; 0.98% of 360,000 active; AID 1347056, 2019; Q293 LMP1-TROYcd NF-kB luciferase reporter, 4 h;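 active means compounds whose plate-normalised and pattern-corrected inhibition of the luciferase reporter signal at the single screening dose is 50% or more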
# EWS-Fli inh – EWS/Fli-driven NR0B1 reporter inhibitors, primary screen, A673 cells, NR0B1 luciferase, luminescence, MLPCN library; viability-normalised; inhibition, % at 12.6 µM; 0.67% of 350,000 active;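 active means mean inhibition of at least 50% after viability correction, with every replicate also passing that limit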;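 further: firefly luciferase signal divided by Alamar Blue viability fluorescence both relative to DMSO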
# EBV LMP1 NFkB – EBV LMP1-driven NF-kappaB luciferase reporter inhibitors, primary screen, cell-based, luminescence, single point; LMP1-induced NF-kappaB luciferase reporter cells; inhibition, % at 12.5 µM; 0.69% of 350,000 active; AID 504558, 2011; in the data active means inhibition above about 41%;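 further: 0% = neutral control wells and 100% = reference inhibitor control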
# The depositor's hits bear a star; ? = inconclusive; . = no result given. Shown are actives, neighbours in structure and some others; about 2.5% of the full set was active somewhere.
SMILES,TWEAK Fn14 block,LGR2 inh,TROY NFkB inh,EWS-Fli inh,EBV LMP1 NFkB
CC(=O)C(=Cc1ccc(Cl)cc1)C(=O)c1ccccc1,95*,16,19,11,.
Cc1c(/C(O)=C2\C(=O)C(=O)N(CCCN(C)C)C2c2ccco2)cnn1-c1ccccc1 (configuration not stated),80*,33,80*,2,24
CO[C@H]1CN(C)C(=O)c2ccc(NC(=O)c3cccc(Oc4ccccc4)c3)cc2OC[C@H](C)NC[C@@H]1C,.,15,.,-12,.
O=C(Nc1cccc(S(=O)(=O)N2CCCCC2)c1)Nc1ccc(Cl)cc1Cl,83*,39,59*,9,-1
CC1=CCC2([N+](=O)[O-])CN(CC(=O)O)CC1([N+](=O)[O-])C2 (configuration not stated),-16,3,-6,-5,-2
O=C(Nc1ccc2oc(-c3ccncc3)nc2c1)c1ccc([N+](=O)[O-])o1,19,-5,0,62*,-21
O=C(NCCCN1CCOCC1)c1ccc2c(c1)N(Cc1ccc(F)cc1)CCS2,-1,15,24,6,-7
CS(=O)(=O)Nc1ccc2c(c1)[C@H]1C[C@H](CC(=O)N3CCOCC3)O[C@@H](CO)[C@H]1O2,.,-3,.,3,.
COc1cccc(C=NNc2nc3ccccc3s2)c1OC,34,26,45,-40,-23
Cc1ccc(S(=O)(=O)NC(=O)c2cccc(Br)c2)cc1,84*,-3,-24,.,3
COc1cccc(C(C(=O)NC2CCCC2)N(Cc2ccccc2OC)C(=O)c2ccco2)c1 (configuration not stated),74*,.,.,.,4
N/C(=N\OC(=O)c1ccc(Cl)c(Cl)c1)c1ccccn1,80*,68*,39,.,-18
Cc1occc(=O)c1OC(=O)Nc1ccc(Cl)c(Cl)c1,59*,28,36,-9,17
CCC(=O)NNc1ncnc2c1cnn2-c1ccccc1,7,0,-2,-6,-8
CCn1c(SCC(=O)NCC2CCCO2)nnc1-c1c[nH]c2ccccc12 (configuration not stated),63*,.,.,.,4
CO[C@@H]1CN(C)C(=O)c2ccc(NC(C)=O)cc2OC[C@H](C)N(C(=O)Cc2cccnc2)C[C@H]1C,.,16,.,1,.
Nc1nc2ccccc2n1C(=O)c1ccccc1,78*,33,35,61*,?
O=C(/C=C/c1ccccc1)/C=C/c1ccccc1,90*,-44,27,.,-59
COc1ccc(CN(C(=O)CSc2nnc(-c3c[nH]c4ccccc34)o2)c2ccc(F)cc2)cc1OC,72*,.,38,.,36
COc1ccc(-c2ccc3c(n2)CCCN3S(=O)(=O)c2ccc(F)cc2)cc1,.,-22,.,0,.
COc1ccccc1C(=O)Nc1nc2ccccc2[nH]1,107*,103*,89*,92*,88*
COc1ccc(S(=O)(=O)N(C)C[C@@H]2Oc3c(NS(=O)(=O)c4ccc(Cl)cc4)cccc3C(=O)N([C@@H](C)CO)C[C@H]2C)cc1,.,-5,.,-3,.
CC(=O)c1c(C)[nH]c(C(=O)OCC(=O)Nc2ccc(Cl)cc2[N+](=O)[O-])c1C,64*,-1,44,13,23
O=c1cc(CSc2ccc(Cl)cc2)nc(-c2ccccn2)[nH]1,106*,-3,-13,14,17
CCc1nc(Sc2nnnn2-c2ccccc2)c2c3c(sc2n1)CCCC3,93*,55*,55*,-3,13
SMILES,TWEAK Fn14 block,LGR2 inh,TROY NFkB inh,EWS-Fli inh,EBV LMP1 NFkB
COc1ccc2c3c([nH]c2c1)[C@H](CO)N(Cc1ccccc1Cl)CC31CCN(C(C)=O)CC1,.,-11,.,-13,.
COc1ccccc1N1CCN(c2ccnc3cc(Cl)ccc23)CC1,20,10,45,54*,29
C[C@@H]1CN([C@H](C)CO)C(=O)c2cc(NS(=O)(=O)c3ccccc3)ccc2O[C@@H]1CN(C)C,.,8,.,.,.
Cc1ccc(C=NNC(=O)c2cc(-c3cccnc3)nc3ccccc23)o1,-8,-14,3,15,-7
C[C@@H]1CCCCO[C@H](CN(C)CC2CC2)[C@H](C)CN([C@@H](C)CO)C(=O)c2cc(NC(=O)c3ccccc3)ccc2O1,.,8,.,.,.
Cc1cccc(NC(=S)Nc2cccc3ccccc23)c1,23,-25,39,.,1
Cc1ccc(NC(=O)Nc2ccc(C(=O)N3CCOCC3)cc2)cc1,5,.,-23,.,7
CCC(=O)N(C)C[C@@H]1Oc2cc(-c3cccc(OC)c3)ccc2S(=O)(=O)N([C@H](C)CO)C[C@H]1C,.,13,.,0,.
COc1ccc(/C=C/C(=O)Nc2ccc(OC)nc2)cc1,13,-29,-39,-41,-14
O=C(N[C@H]1CC[C@H](CCNS(=O)(=O)c2cccc(Cl)c2)O[C@H]1CO)c1ccncc1,.,-5,.,-5,.
COc1ccc(-c2cc(=O)c3c(O)c(OC)c(O)cc3o2)cc1,54*,47,3,-92,-13
COc1ccc(-c2nn(CCC(=O)O)cc2/C=C/C(=O)O)cc1[N+](=O)[O-],-3,-4,65*,-3,1
COc1ccc(Oc2ccc(/C=C/C(=O)c3cccc(OC)c3)cc2[N+](=O)[O-])cc1,60*,13,-1,49,-2
Cc1cc(C)cc(NC(=O)c2cc(C)n(Cc3cccs3)c2C)c1,-19,-40,-28,-59,-31
COc1ccc(/C=C/C(=O)c2ccc([N+](=O)[O-])o2)cc1OC,.,99*,.,62*,.
CC(C)(C)OC(=O)NCCCCCNC(=O)c1nc[nH]c1C(=O)NCCCCCNC(=O)OC(C)(C)C,65*,102*,58*,29,15
C[C@H](CO)N1C[C@H](C)[C@@H](CN(C)S(=O)(=O)c2ccc(Cl)cc2)Oc2c(NC(=O)Nc3ccc(F)cc3)cccc2C1=O,.,8,.,-5,.
CC(C)Nc1nc(NCc2ccccc2)c2sccc2n1,3,.,57*,22,.
Cc1[nH]c2ccccc2c1C(=O)CCl,58*,10,-1,18,-3
